ZTA counter – counter-screen for EBNA-1 inhibitors: inhibitors of Epstein-Barr virus ZTA; P03206; ZTA-DNA binding, fluorescence polarization; inhibition, % at 11 µM; 320,000 tested, 0.15% active; AID 2234; in the data active = inhibition above about 33%
Target sequence (P03206 whole entry, looked up): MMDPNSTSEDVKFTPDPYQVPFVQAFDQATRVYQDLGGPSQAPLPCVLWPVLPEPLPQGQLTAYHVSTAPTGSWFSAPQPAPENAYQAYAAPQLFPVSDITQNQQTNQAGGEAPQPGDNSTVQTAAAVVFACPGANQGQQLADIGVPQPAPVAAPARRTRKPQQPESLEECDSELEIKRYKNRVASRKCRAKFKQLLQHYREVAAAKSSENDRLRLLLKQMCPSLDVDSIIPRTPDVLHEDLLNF
PAFAH2 FP inh – inhibitors of human PAFAH2. recombinant PAFAH2, FP-rhodamine activity probe, fluorescence polarization. inhibition, % at 3.39 µM. 340,000 tested, 0.99% active;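 active = inhibition above the mean over all tested compounds plus 3 SD, cut at about 30% in these data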;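 note: inhibitors block probe labeling of enzyme so polarization drops; 0% = enzyme with DMSO and 100% = wells lacking PAFAH2 protein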
EBNA-1 inhibitor – blocks EBNA-1 binding to DNA; 300,000 tested, 0.34% active; AID 1950; EBNA-1 DNA binding, fluorescence polarization; inhibition, % at 14.8 µM; in the data active = inhibition above about 28%
rCAG RNA binder – r(CAG) repeat RNA binding | TO-PRO-1 dye displacement fluorescence | inhibition, % at 3 µM | 370,000 tested, 1.3% active;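 active = inhibition above the plate cutoff, the mean of all test compounds on that plate plus 3 SD, cut at about 35% in these data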;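 note: 0% = DMSO alone and 100% = 100 µM mitoxantrone as full dye displacement; higher means more dye released from RNA so lower well fluorescence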
PAFAH1B3 FP inh – blocks human PAF acetylhydrolase 1B catalytic subunit 3 | recombinant PAFAH1B3, FP-rhodamine probe, fluorescence polarization | 340,000 tested, 0.28% active | inhibition, % at 3.39 µM | Q15102 | AID 492972;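 active = inhibition above the screen-wide average of all tested compounds plus 3 SD, cut at about 25% in these data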;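 note: 0% = enzyme with DMSO only and 100% = wells lacking PAFAH1B3 protein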
Target sequence (Q15102 whole entry, looked up): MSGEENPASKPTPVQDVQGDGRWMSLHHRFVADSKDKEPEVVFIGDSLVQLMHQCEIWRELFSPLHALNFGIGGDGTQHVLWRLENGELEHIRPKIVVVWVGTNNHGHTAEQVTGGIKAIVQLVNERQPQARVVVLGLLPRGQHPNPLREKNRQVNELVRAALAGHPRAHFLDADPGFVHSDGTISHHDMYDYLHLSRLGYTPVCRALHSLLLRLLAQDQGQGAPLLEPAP
PAFAH1B2 FP inh – PAFAH1B2 (human) inhibition. P68402. recombinant PAFAH1B2, FP-rhodamine activity probe, fluorescence polarization. inhibition, % at 3.39 µM. 340,000 tested, 1.2% active. AID 492953;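 active = inhibition above the mean of all tested compounds plus 3 SD, cut at about 24% in these data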;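 note: 0% = enzyme with DMSO and 100% = wells lacking PAFAH1B2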
Target sequence (P68402 whole entry, looked up): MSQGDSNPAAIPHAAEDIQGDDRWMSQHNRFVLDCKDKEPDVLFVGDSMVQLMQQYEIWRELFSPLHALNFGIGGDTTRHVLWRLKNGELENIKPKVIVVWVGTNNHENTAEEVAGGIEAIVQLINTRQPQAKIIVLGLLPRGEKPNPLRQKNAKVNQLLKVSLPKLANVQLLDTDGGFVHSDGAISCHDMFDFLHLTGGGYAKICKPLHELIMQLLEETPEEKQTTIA
rCAG bind conf – r(CAG) RNA repeat binding, confirmation; shares compounds with rCAG RNA binder; inhibition, % at 3 µM; AID 652065; 4,300 tested, 70% active; TO-PRO-1 dye displacement fluorescence;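 active = inhibition above a per-plate cutoff, the mean inhibition of sample wells plus 3 SD, cut at about 35% in these data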;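 note: loss of TO-PRO-1 fluorescence as compound displaces dye from 1x1 AA loop RNA; 0% = DMSO only wells and 100% = 100 µM mitoxantrone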
dCAG dye counter – disrupts DNA CAG TO-PRO-1 complex, flagging rCAG hits | shares compounds with rCAG RNA binder | d(CAG) DNA oligo TO-PRO-1 dye displacement, fluorescence | inhibition, % at 3 µM | 4,300 tested, 94% active;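 active = inhibition above its plate's cutoff, the mean test-well inhibition plus 3 SD, cut at about 4.8% in these data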;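 note: 0% = DNA dye mix with DMSO and 100% = 100 µM mitoxantrone; hits displace the dye from DNA and so lower well fluorescence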
* marks the source's active call; other numbers are inactive results; · = no result given. This is a sample that favours compounds with a hit; in the whole collection about 2.9% have one here.

SMILES	ZTA counter	PAFAH2 FP inh	EBNA-1 inhibitor	rCAG RNA binder	PAFAH1B3 FP inh	PAFAH1B2 FP inh	rCAG bind conf	dCAG dye counter
C=CCNC(=O)NC[C@@]1(C(=O)OC)CC(=O)N(C)[C@@H]1c1ccccc1	·	·	·	1.8	·	·	·	·
CCOC(=O)n1cc(C(=O)c2ccccc2O)cn1	-0.1	20.4	8.6	0.3	-1.2	-3.3	·	·
CCOc1ccc(C=NNc2ccc(S(=O)(=O)Nc3ccccc3C(=O)O)cc2[N+](=O)[O-])cc1	·	21.3	·	·	25.2	17.9	·	·
COc1cccc(/C=C2\Oc3cc(OCC(=O)N4CCC[C@H]4C(=O)O)ccc3C2=O)c1	-11.6	-5.8	-7.6	37.4*	1.9	-1.8	43.6*	12.8*
CC1CCN(c2ccc(C(=O)O)cc2NS(=O)(=O)c2cccc3cccnc23)CC1	·	·	·	36.0*	·	·	29.7	7.2*
Cc1cccc(S(=O)(=O)Nc2ccc(-c3nc4ccc(C)cc4s3)cc2)c1	-2.6	-28.8	-7.2	36.8*	18.7	-3.4	40.1*	15.1*
COc1ccc(CC(=O)NC2CCCCN(Cc3ccc(Cl)cc3)C2=O)cc1OC (stereo not drawn)	·	·	·	4.2	·	·	·	·
COc1ccc(Cl)cc1Nc1nc(-c2sc(NC(=O)CC(C)C)nc2C)cs1	-5.1	0.7	4.0	36.4*	10.7	9.1	21.0	13.5*
COc1cc(/C=C/c2ccc3cccc([N+](=O)[O-])c3n2)ccc1OCC(=O)O	15.9	7.8	-1.2	48.2*	8.6	3.1	47.0*	13.4*
COCc1cc(=O)n2[nH]c(-c3ccsc3-n3c(C)ccc3C)cc2n1	-1.1	54.4*	-3.1	40.5*	15.6	8.0	39.4*	17.4*
COCCOc1cc(-n2cccc2)c(Cl)cc1Cl	-14.3	-3.7	-0.7	-4.3	-3.5	-0.7	·	·
O=C(CSc1nc2ccccc2nc1N1CCCC1)N1CCN(c2cccc(C(F)(F)F)c2)CC1	·	·	·	6.3	·	·	·	·
COc1ccc(C2CC(c3ccccc3)=NN2c2ccccc2)c(C(=O)O)c1OC (stereo not drawn)	18.6	6.5	-6.2	46.2*	5.0	5.0	59.1*	15.6*
COc1ccc(C(O)c2nc(-c3ccccc3)cs2)cc1 (stereo not drawn)	·	·	·	0.8	·	·	·	·
CCOC(=O)N1CCN(C(=O)COc2cccc3c2CCN(Cc2ccccc2F)C3=O)CC1	-6.0	4.6	-6.6	-4.0	-0.7	-2.3	·	·
CCc1nnc(NC(=O)Nc2ccc(OC)cc2)s1	15.5	-4.6	-2.4	24.4	-6.8	2.4	·	·
CC1=Nc2ccccc2/C1=C\c1sc(Nc2ccc(C)cc2)nc1O	0.7	-0.7	4.2	28.4	5.0	2.9	·	·
Cc1ccc2c(c1)c1c3n2CC(=C2C(=O)OC(C)(C)OC2=O)NC3CCC1 (stereo not drawn)	-0.7	21.8	11.6	46.7*	13.2	2.5	34.2	18.4*
CSc1ccc(C=NNC(=O)c2cc(-c3ccc(Cl)cc3)n[nH]2)cc1	·	·	·	5.1	·	·	·	·
CCOC(=O)CNC(=O)N(C)[C@H]1C[C@H]2c3[nH]c4c(-c5cccc(C)c5)cccc4c3CCN2C(=O)[C@H]1[C@H](C)O	·	·	·	5.2	·	·	·	·
CCOc1ccc(N(CC(=O)Nc2c(C)n(C)n(-c3ccccc3)c2=O)S(=O)(=O)c2ccc(C)c(C)c2)cc1	·	·	·	1.7	·	·	·	·
C=CCOc1ccc(/C=C2\SC(=S)N(NS(=O)(=O)c3ccc(C)cc3)C2=O)cc1	7.3	2.6	4.0	80.5*	4.1	5.2	84.1*	53.3*
COc1ccc(-c2csc(Nc3ccc(S(=O)(=O)Nc4cc(OC)nc(OC)n4)cc3)n2)cc1	12.1	30.6*	4.1	89.7*	15.3	3.5	89.5*	56.5*
COc1ccc(Cc2nnc(NC(=O)CSc3ccc(Cl)cc3)s2)cc1OC	·	·	·	4.3	·	·	·	·
COC(=O)C[C@@H]1CC[C@H]2[C@H](COc3ccc(NC(=O)C4CCC4)cc3C(=O)N2C)O1	·	·	·	1.7	·	·	·	·
SMILES	ZTA counter	PAFAH2 FP inh	EBNA-1 inhibitor	rCAG RNA binder	PAFAH1B3 FP inh	PAFAH1B2 FP inh	rCAG bind conf	dCAG dye counter
O=C(N/N=C/c1cn(Cc2cccc(F)c2)c2ccccc12)c1cc(O)cc(O)c1	·	8.3	·	50.0*	44.2*	25.8*	52.2*	28.6*
CCc1nnc(NS(=O)(=O)c2ccc(NC(=S)NC(=O)c3ccncc3)cc2)s1	-11.6	-8.2	0.9	18.7	-3.0	-1.5	·	·
Cc1ccc(C)c(S(=O)(=O)C(C#N)c2nc3ccccc3nc2N2CC(C)OC(C)C2)c1 (stereo not drawn)	-5.2	13.5	3.7	37.9*	-4.8	2.5	74.5*	41.2*
CC(C)(C)OC(=O)[C@H]1[C@H](c2ccc([N+](=O)[O-])cc2)C2(C(=O)c3ccccc3C2=O)C2c3ccccc3C=NN21 (stereo partly drawn)	-8.2	6.7	2.8	36.2*	1.7	83.8*	22.4	9.9*
COc1ccc(S(=O)(=O)N2CCCCCC2)cc1C(=O)N(C)CC(=O)Nc1ccccc1C(F)(F)F	-8.8	3.0	·	-6.6	7.4	1.8	·	·
COc1ccc(/C=C2\S/C(=N/S(=O)(=O)c3cccs3)NC2=O)cc1	14.1	-6.5	1.3	73.2*	1.6	4.1	50.4*	16.4*
O=C(CNC(=O)C(c1ccccc1)c1ccccc1)N/N=C/c1ccc(O)c([N+](=O)[O-])c1	4.2	21.3	2.4	44.2*	9.4	22.9	22.1	4.7*
O=C(/C=C/c1ccc(F)cc1)c1cc(Br)ccc1O	7.7	-4.0	6.3	-1.5	4.9	5.3	·	·
CCOC1=C/C(=C/c2c(N)n3nc(-c4ccccc4)sc3nc2=O)C=CC1=O	·	·	·	48.7*	·	·	58.8*	24.7*
CCOC(=O)c1c(C)n(-c2ccc(C)cc2)c2c(CC(C)=O)c(Br)c(OC)c(O)c12	16.8	0.7	9.2	5.5	1.1	-4.3	·	·
C#CCOCCOCCOCCNc1nc(N2CCN(C(=O)CCCCCCCCCCNC(=O)[C@H](CCCCN)n3cc(CCO)nn3)CC2)nc(N2CCN(C(=O)CCCCCCCCCCNC(=O)[C@H](CCCCN)n3cc(CCCC(=O)O)nn3)CC2)n1	18.6	1.3	3.5	6.2	4.6	-5.0	·	·
O=C(O)c1ccc(-n2nc(-c3ccccc3O)nc2-c2ccccc2O)cc1	·	·	·	19.8	·	·	·	·
Cc1ccc(NC(=O)OC2CC3CC2[C@H]2CCCCN2C3)cc1C (stereo partly drawn)	·	·	·	3.0	·	·	·	·
COc1cc(C(=O)Nc2nnc(S(=O)(=O)N3CCCCCC3)s2)cc(OC)c1OC	1.5	1.2	-3.1	52.3*	5.5	11.0	53.3*	14.0*
CCC(=O)OCn1nnc2ccccc2c1=O	0.4	1.2	-14.5	-4.6	-0.8	7.6	·	·
O=c1oc2ccccc2c(Nc2cccc3ccccc23)c1[N+](=O)[O-]	6.2	6.6	7.4	42.3*	2.3	1.5	45.0*	12.1*

Bioassay records as filed in PubChem.
